According to PubChem BioAssay:
The source made the active and inactive calls.

How the values were obtained:
[1] = test system: PRMT1 (protein arginine N-methyltransferase 1); assay: PRMT1 binders on small-molecule microarrays, primary screen, biochemical, small-molecule microarray, 635 nm fluorescence (AID 1088); conditions: small-molecule microarray binding, higher = more signal;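 further: binding of Prmt1 protein to compounds spotted on small-molecule microarray slides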
[2] = yeast growth modulation, basal conditions, primary screen, YJM789 clinical isolate, OD600, 24 h (AID 1089);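 further: growth of clinical yeast isolate S. cerevisiae YJM 789 seeded 1000 cells per well; test concentration not given here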; conditions: S. cerevisiae YJM789 growth, higher = more signal, called active from +8 up or from −8 down
[3] = fission yeast growth modulation, primary screen, strain 972, OD600, 24 h, no modulator (AID 1090);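 further: basal condition with compound alone and no growth modifier present; test concentration not given here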; conditions: S. pombe 972 growth, higher = more signal, called active from +8 up or from −8 down
[4] = S. cerevisiae growth modulation with rapamycin, primary screen, strain BY4716, OD600, 96 h (AID 1091); conditions: higher = more signal, called active from +8 up or from −8 down; further: test concentration not given here
[5] = target: Torsin-1A-interacting protein 2 (Homo sapiens) (UniProt Q8NFQ8); assay: LULL1 binders on small-molecule microarray, primary screen, cell lysate, human LULL1 lysate, 635/667 nm fluorescence (AID 1092); conditions: hLULL1 lysate binding, 635 nm fluorescence, higher = more signal;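 further: probe is lysate of COS7 cells overexpressing human LULL1; score merges per-feature 667 nm fluorescence with signal-to-noise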
Torsin-1A-interacting protein 2 (Homo sapiens), sequence (Q8NFQ8 whole entry, looked up): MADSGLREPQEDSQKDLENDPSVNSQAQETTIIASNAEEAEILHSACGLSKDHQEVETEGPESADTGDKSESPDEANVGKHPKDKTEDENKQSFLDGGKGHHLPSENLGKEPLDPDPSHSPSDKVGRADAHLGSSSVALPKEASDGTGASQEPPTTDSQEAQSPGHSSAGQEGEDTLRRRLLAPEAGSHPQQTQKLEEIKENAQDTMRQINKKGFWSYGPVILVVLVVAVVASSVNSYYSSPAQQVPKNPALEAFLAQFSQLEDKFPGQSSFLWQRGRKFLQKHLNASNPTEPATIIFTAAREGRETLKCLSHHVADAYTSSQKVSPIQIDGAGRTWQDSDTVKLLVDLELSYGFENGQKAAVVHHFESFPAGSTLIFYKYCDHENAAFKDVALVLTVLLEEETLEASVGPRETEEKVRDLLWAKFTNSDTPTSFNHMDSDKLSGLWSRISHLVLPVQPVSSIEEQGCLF

[6] = E. coli growth modulation, two-sided OD650, primary screen, E. coli filamentation project, strain DRC41, 24 h (AID 1093); conditions: OD650, 24 h, higher = more signal, called active from +8 up or from −8 down;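 further: MC1000 strain lacking acrAB efflux and sulA so SOS filamentation is blocked; test concentration not given here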
[7] = small-molecule microarray binders of probe aLefty2, primary screen, biochemical, biotinylated probe, 635/667 nm fluorescence (AID 1094); conditions: higher = more signal;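 further: score merges spot fluorescence near 667 nm with spot signal-to-noise ratio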
[8] = test system: Noggin (protein binding on small-molecule microarray); assay: Noggin binders on small-molecule microarray, primary screen, biochemical, 635/667 nm fluorescence (AID 1095); conditions: 635 nm fluorescence, higher = more signal;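 further: score merges 667 nm feature fluorescence with signal to noise over triplicate slides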
[9] = target: Neurogenic locus notch homolog protein 3 (Homo sapiens) (UniProt Q9UM47); assay: NOTCH3 binders on small-molecule microarray, primary screen, biochemical, 635/667 nm fluorescence (AID 1096); conditions: NOTCH3 binding, 635 nm fluorescence, higher = more signal
Neurogenic locus notch homolog protein 3 (Homo sapiens), sequence (Q9UM47 whole entry, looked up): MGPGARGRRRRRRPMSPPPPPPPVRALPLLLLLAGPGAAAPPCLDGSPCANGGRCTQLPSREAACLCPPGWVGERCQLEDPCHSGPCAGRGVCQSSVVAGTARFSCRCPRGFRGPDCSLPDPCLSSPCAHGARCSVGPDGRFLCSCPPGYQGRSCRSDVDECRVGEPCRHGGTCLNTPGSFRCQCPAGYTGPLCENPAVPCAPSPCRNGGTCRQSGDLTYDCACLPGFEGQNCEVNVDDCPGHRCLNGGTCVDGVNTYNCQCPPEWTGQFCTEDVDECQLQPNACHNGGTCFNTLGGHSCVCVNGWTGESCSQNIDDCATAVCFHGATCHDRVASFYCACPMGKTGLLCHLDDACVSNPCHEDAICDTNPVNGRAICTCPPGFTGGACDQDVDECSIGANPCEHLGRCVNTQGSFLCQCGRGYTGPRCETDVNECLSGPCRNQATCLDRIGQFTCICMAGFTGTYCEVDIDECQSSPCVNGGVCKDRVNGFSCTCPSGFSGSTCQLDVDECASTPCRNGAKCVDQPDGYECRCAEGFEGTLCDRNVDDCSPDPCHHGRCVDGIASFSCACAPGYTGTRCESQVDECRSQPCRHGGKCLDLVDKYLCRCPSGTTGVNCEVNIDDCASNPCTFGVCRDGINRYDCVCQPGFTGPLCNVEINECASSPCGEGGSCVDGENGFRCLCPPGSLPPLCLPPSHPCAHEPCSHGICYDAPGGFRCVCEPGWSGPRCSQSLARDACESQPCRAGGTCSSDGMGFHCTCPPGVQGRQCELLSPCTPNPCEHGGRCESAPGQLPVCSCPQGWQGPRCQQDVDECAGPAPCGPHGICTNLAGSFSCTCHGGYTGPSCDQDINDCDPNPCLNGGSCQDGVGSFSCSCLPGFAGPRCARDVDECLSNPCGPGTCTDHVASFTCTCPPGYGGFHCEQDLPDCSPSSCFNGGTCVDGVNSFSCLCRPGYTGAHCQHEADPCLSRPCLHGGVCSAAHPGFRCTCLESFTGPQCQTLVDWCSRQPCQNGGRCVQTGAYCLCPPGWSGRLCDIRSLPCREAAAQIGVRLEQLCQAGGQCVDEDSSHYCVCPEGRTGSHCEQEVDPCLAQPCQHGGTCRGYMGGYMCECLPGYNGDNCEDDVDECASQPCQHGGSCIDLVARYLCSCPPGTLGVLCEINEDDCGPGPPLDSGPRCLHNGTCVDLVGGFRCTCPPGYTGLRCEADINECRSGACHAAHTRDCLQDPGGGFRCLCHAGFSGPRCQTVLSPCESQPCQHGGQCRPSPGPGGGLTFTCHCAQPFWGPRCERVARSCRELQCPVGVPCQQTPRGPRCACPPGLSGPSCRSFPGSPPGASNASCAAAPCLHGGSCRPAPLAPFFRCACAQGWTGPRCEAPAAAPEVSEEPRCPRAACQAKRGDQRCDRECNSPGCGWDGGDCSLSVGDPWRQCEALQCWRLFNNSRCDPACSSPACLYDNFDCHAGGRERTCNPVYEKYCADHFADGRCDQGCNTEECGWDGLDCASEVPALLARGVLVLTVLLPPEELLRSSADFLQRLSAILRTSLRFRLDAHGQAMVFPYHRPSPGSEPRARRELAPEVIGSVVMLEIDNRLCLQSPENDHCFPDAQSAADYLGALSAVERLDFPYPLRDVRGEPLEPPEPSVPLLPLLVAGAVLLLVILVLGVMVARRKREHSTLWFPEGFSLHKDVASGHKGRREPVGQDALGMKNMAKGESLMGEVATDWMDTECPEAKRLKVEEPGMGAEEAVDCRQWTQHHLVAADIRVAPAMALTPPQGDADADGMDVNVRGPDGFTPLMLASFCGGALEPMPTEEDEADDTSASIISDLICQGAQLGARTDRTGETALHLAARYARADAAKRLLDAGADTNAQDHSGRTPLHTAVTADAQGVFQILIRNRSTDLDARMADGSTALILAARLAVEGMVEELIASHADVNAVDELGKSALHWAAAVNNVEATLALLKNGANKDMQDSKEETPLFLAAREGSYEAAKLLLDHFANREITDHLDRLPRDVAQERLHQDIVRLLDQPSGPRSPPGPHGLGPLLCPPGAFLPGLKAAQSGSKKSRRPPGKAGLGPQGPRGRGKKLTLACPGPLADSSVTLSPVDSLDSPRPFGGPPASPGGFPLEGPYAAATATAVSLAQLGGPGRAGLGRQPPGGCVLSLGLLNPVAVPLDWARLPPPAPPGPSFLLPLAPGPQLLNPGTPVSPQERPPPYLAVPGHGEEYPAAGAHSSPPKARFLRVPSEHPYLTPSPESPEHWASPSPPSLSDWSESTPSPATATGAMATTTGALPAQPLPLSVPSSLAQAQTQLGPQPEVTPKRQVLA

[10] = small-molecule microarray binders of probe aEGFR, primary screen, biochemical, biotinylated probe, 635/667 nm fluorescence (AID 1097); conditions: higher = more signal;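 further: probe is a biotinylated anti-EGFR antibody binding compounds printed on slides; score combines fluorescence near 667 nm and signal to noise of each spot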
[11] = test system: Plasmodium falciparum Sir2 (PF13_0152, Sir2A); assay: pfSir2 binders on small-molecule microarrays, primary screen, biochemical, small-molecule microarray, 635 nm fluorescence (AID 1098); conditions: small-molecule microarray binding, fluorescence 635 nm; higher = more signal;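 further: score merges spot fluorescence intensity with its signal-to-noise ratio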
[12] = small-molecule microarray binders of probe aDKK1, primary screen, biochemical, biotinylated probe, 635/667 nm fluorescence (AID 1099); conditions: higher = more signal;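 further: score merges 667nm spot fluorescence with signal to noise across triplicate slides; reference of the scale not given here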
[13] = small-molecule microarray binders of probe aCHRDL2, primary screen, biochemical, biotinylated probe, 635/667 nm fluorescence (AID 1100); conditions: higher = more signal
[14] = splicing luciferase reporter signal modulators, primary screen, spliceosome inhibition project, cell-based, HEK293, splice +/- reporter (AID 1101); conditions: luminescence, 24 h, higher = more signal, called active from +8 up or from −8 down;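 further: HEK293 cells carrying a splicing-competent luciferase reporter gene; test concentration not given here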
[15] = target: Fibroblast growth factor 10 (Homo sapiens) (UniProt O15520); assay: FGF10 binders on small-molecule microarrays, primary screen, biochemical, small-molecule microarray, 635 nm fluorescence (AID 1102); conditions: FGF10 binding, fluorescence 635 nm, higher = more signal
Fibroblast growth factor 10 (Homo sapiens), sequence (O15520 whole entry, looked up): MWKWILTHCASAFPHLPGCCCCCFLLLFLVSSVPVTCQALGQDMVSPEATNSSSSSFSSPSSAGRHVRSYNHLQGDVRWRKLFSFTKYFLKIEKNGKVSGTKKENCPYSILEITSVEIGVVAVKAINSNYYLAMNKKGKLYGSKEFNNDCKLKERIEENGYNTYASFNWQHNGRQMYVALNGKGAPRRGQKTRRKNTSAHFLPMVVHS

[16] = test system: glycogen synthase kinase-3 (GSK3A per assay name; protocol says GSK3B); assay: GSK3 binders on small-molecule microarrays, primary screen, biochemical, small-molecule microarray, 635 nm fluorescence, GSK3A (AID 1103); conditions: small-molecule microarray binding, fluorescence 635 nm; higher = more signal; further: the record names both GSK3A and GSK3B
[17] = target: Epidermal growth factor receptor (Homo sapiens) (UniProt P00533); assay: EGFR binders on small-molecule microarrays, primary screen, biochemical, small-molecule microarray, 635 nm fluorescence (AID 1104); conditions: EGFR binding, higher = more signal;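 further: score merges 667 nm emission intensity with spot signal to noise over triplicate slides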
Epidermal growth factor receptor (Homo sapiens), sequence (P00533 whole entry, looked up): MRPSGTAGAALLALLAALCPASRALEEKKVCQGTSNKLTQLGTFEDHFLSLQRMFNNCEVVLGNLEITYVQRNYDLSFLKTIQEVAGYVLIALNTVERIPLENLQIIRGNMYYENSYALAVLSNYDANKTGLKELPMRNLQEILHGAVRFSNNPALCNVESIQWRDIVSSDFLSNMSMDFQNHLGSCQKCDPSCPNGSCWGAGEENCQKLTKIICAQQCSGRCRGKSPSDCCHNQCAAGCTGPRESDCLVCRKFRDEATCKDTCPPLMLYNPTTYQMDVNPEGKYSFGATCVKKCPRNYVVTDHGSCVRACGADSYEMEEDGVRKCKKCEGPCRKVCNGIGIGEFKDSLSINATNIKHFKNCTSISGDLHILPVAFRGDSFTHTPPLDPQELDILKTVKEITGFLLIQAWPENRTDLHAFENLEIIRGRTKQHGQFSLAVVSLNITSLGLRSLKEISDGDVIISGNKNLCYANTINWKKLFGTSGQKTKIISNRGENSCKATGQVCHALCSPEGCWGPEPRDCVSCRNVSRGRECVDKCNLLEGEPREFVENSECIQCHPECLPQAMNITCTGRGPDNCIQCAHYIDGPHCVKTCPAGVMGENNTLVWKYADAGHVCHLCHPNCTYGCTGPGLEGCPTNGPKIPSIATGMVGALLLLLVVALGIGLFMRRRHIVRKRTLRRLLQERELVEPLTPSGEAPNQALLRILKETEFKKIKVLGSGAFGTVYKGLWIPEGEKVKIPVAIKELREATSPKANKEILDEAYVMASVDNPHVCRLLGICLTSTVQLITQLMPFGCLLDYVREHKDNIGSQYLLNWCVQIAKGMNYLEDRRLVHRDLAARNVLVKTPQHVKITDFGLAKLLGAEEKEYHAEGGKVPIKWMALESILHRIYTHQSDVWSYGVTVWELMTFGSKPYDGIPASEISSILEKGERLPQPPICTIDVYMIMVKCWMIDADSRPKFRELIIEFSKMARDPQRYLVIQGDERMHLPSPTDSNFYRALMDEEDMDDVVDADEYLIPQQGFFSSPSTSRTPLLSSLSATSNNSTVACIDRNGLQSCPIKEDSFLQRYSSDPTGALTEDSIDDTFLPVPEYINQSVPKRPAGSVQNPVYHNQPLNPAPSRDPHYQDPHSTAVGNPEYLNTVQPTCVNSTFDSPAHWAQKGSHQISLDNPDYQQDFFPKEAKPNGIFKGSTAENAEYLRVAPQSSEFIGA

[18] = target: Follistatin-related protein 3 (Homo sapiens) (UniProt O95633); assay: FSTL3 binders on small-molecule microarrays, primary screen, biochemical, small-molecule microarray, 635 nm fluorescence (AID 1105); conditions: FSTL3 binding, higher = more signal;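 further: score merges emission near 667 nm and signal to noise per printed spot across three slides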
Follistatin-related protein 3 (Homo sapiens), sequence (O95633 whole entry, looked up): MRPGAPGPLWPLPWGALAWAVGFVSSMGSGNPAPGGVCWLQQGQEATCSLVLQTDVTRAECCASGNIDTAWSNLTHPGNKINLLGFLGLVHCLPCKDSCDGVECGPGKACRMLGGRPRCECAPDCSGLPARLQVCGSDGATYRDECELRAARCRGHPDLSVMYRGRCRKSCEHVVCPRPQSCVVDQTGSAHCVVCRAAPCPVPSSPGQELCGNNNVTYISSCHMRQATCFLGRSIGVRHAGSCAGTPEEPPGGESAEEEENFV

[19] = target: Dickkopf-related protein 1 (Homo sapiens) (UniProt O94907); assay: DKK1 binders on small-molecule microarrays, primary screen, biochemical, small-molecule microarray, 635 nm fluorescence scan (AID 1106); conditions: DKK1 binding, higher = more signal;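 further: score merges emission near 667 nm with signal to noise over three replicate slides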
Dickkopf-related protein 1 (Homo sapiens), sequence (O94907 whole entry, looked up): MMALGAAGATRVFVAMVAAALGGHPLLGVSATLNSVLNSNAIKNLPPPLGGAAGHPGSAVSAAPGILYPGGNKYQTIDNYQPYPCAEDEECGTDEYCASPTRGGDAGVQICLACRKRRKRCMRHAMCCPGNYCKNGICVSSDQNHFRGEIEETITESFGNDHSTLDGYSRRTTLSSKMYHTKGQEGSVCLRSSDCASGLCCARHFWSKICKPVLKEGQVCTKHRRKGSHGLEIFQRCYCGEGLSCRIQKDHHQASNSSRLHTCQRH

[20] = test system: Inhibin beta A chain (activin A); assay: INHBA (activin A) binders on microarrays, primary screen, biochemical, small-molecule microarray, 635 nm fluorescence scan (AID 1107); conditions: small-molecule microarray binding, higher = more signal;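 further: mouse activin A protein probed at 4.33 µg/mL on printed slides; score merges bound-protein fluorescence near 667 nm with spot signal-to-noise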

## C=CCOC(=O)[C@@]1(Cc2ccccc2)C[C@H]2CO[C@H](c3ccc(OC)cc3)N2C1=O
[1]
  composite z-score: 0.262
[2]
  z-score: -2.65 (inactive)
[3]
  z-score: -3.58 (inactive)
[4]
  z-score: 0.0326 (inactive)
[5]
  composite z-score: 0.317
[6]
  z-score: 0.1 (inactive)
[7]
  composite z-score: -0.126
[8]
  composite z-score: 0.224
[9]
  composite z-score: 0.408
[10]
  composite z-score: -0.15
[11]
  composite z-score: 0.335
[12]
  composite z-score: -0.0298
[13]
  composite z-score: -0.0084
[14]
  z-score: -0.543 (inactive)
[15]
  composite z-score: 0.25
[16]
  composite z-score: -0.0535
[17]
  composite z-score: 0.201
[18]
  composite z-score: 0.2
[19]
  composite z-score: 0.286
[20]
  composite z-score: 0.351

## CC(C)[Si]1(C(C)C)OCc2cc(C3CC3)nc(-c3ccc(Oc4ccccc4)cc3)c21
[1]
  composite z-score: -0.834
[2]
  z-score: 1.95 (inactive)
[3]
  z-score: 1.12 (inactive)
[4]
  z-score: 2.1 (inactive)
[5]
  composite z-score: -0.229
[6]
  z-score: -0.26 (inactive)
[7]
  composite z-score: -0.13
[8]
  composite z-score: -0.27
[9]
  composite z-score: -0.488
[10]
  composite z-score: -0.062
[11]
  composite z-score: -0.777
[12]
  composite z-score: 0.15
[13]
  composite z-score: 0.056
[14]
  z-score: -0.654 (inactive)
[15]
  composite z-score: -0.382
[16]
  composite z-score: -0.964
[17]
  composite z-score: -0.233
[18]
  composite z-score: -0.816
[19]
  composite z-score: -0.604
[20]
  composite z-score: 0.228

## CN(C)c1ccc(C(O)C2C=CC3C(=O)NC(=O)C3N2Nc2ccccn2)cc1 (stereo not given)
[1]
  composite z-score: 0.757
[2]
  z-score: -0.0671 (inactive)
[3]
  z-score: 0.716 (inactive)
[4]
  z-score: 0.504 (inactive)
[5]
  composite z-score: 1.31
[6]
  z-score: -1.26 (inactive)
[7]
  composite z-score: -0.118
[8]
  composite z-score: 0.438
[9]
  composite z-score: 1
[10]
  composite z-score: 0.107
[11]
  composite z-score: 1.15
[12]
  composite z-score: 0.206
[13]
  composite z-score: 0.201
[14]
  z-score: 0.936 (inactive)
[15]
  composite z-score: 0.79
[16]
  composite z-score: 0.464
[17]
  composite z-score: 0.729
[18]
  composite z-score: 1.45
[19]
  composite z-score: 1.3
[20]
  composite z-score: 0.921

## CC1CC/C=C\[C@H]2OC34C=CCN(Cc5ccccc5)C(=O)[C@H]3N(C(CO)C(C)C)C(=O)[C@@H]4C2C(=O)O1 (stereo not given in full)
[1]
  composite z-score: -0.856
[2]
  z-score: 0.0869 (inactive)
[3]
  z-score: -0.978 (inactive)
[4]
  z-score: 0.101 (inactive)
[5]
  composite z-score: 0.251
[6]
  z-score: 0.154 (inactive)
[7]
  composite z-score: -0.0042
[8]
  composite z-score: -0.964
[9]
  composite z-score: -1.1
[10]
  composite z-score: 0.244
[11]
  composite z-score: 0.659
[12]
  composite z-score: -0.239
[13]
  composite z-score: 0.146
[14]
  z-score: -0.124 (inactive)
[15]
  composite z-score: -0.871
[16]
  composite z-score: -0.484
[17]
  composite z-score: -0.471
[18]
  composite z-score: -0.902
[19]
  composite z-score: -0.415
[20]
  composite z-score: 1.09

## C=CCNC(=O)[C@@H]1[C@H]2C(=O)O[C@H](c3ccccc3)[C@H](c3ccccc3)N2[C@H](c2ccccc2OCCO)[C@@]12C(=O)Nc1ccc(C#CCC(C(=O)OC)C(=O)OC)cc12
[1]
  composite z-score: 1.45
[2]
  z-score: 1.13 (inactive)
[3]
  z-score: 1.19 (inactive)
[4]
  z-score: 3.72 (inactive)
[5]
  composite z-score: 1.77
[6]
  z-score: -0.736 (inactive)
[7]
  composite z-score: -0.366
[8]
  composite z-score: 0.0639
[9]
  composite z-score: 1.07
[10]
  composite z-score: -0.24
[11]
  composite z-score: 1.66
[12]
  composite z-score: -0.319
[13]
  composite z-score: -0.604
[14]
  z-score: -3.31 (inactive)
[15]
  composite z-score: 0.395
[16]
  composite z-score: 1.03
[17]
  composite z-score: -0.114
[18]
  composite z-score: 0.276
[19]
  composite z-score: 0.0965
[20]
  composite z-score: 0.482

## CC1=C2[C@@H](CCc3ccccc3)OB(O)C[C@@H]2[C@@H]2C(=O)N(Cc3ccccc3)C(=O)[C@@H]2C1
[1]
  composite z-score: 0.433
[2]
  z-score: -0.763 (inactive)
[3]
  z-score: -2.47 (inactive)
[4]
  z-score: -0.993 (inactive)
[5]
  composite z-score: 1.24
[6]
  z-score: -0.116 (inactive)
[7]
  composite z-score: -0.116
[8]
  composite z-score: 0.694
[9]
  composite z-score: 0.57
[10]
  composite z-score: -0.0381
[11]
  composite z-score: 0.294
[12]
  composite z-score: -0.155
[13]
  composite z-score: -0.395
[14]
  z-score: 0.81 (inactive)
[15]
  composite z-score: 0.631
[16]
  composite z-score: 0.717
[17]
  composite z-score: 0.427
[18]
  composite z-score: 0.746
[19]
  composite z-score: 0.405
[20]
  composite z-score: 0.654

## CCOC(=O)C[C@H]1[C@H](OC(=O)Cc2ccc3c(c2)OCO3)[C@@H](NC(=O)c2ccc3ccccc3n2)c2cc(OCCCO)ccc2N1C(=O)c1ccccc1
[1]
  composite z-score: 0.299
[2]
  z-score: 0.131 (inactive)
[3]
  z-score: -0.931 (inactive)
[4]
  z-score: 0.336 (inactive)
[5]
  composite z-score: 0.604
[6]
  z-score: 0.887 (inactive)
[7]
  composite z-score: 0.0209
[8]
  composite z-score: 0.257
[9]
  composite z-score: 0.363
[10]
  composite z-score: -0.0039
[11]
  composite z-score: 0.153
[12]
  composite z-score: 0.0565
[13]
  composite z-score: -0.33
[14]
  z-score: -0.149 (inactive)
[15]
  composite z-score: 0.445
[16]
  composite z-score: 0.0897
[17]
  composite z-score: 0.0654
[18]
  composite z-score: 0.73
[19]
  composite z-score: 0.283
[20]
  composite z-score: 0.696

## O=C1NC(=O)C2C1C=CC(C(O)c1ccco1)N2Nc1ccc(Cl)cc1Cl (stereo not given)
[1]
  composite z-score: 0.232
[2]
  z-score: -25.2 (active)
[3]
  z-score: -1.67 (inactive)
[4]
  z-score: -0.647 (inactive)
[5]
  composite z-score: 1.72
[6]
  z-score: -1.49 (inactive)
[7]
  composite z-score: -0.103
[8]
  composite z-score: 0.223
[9]
  composite z-score: 0.417
[10]
  composite z-score: -0.0362
[11]
  composite z-score: 0.029
[12]
  composite z-score: 0.549
[13]
  composite z-score: 0.609
[14]
  z-score: 0.545 (inactive)
[15]
  composite z-score: -0.0176
[16]
  composite z-score: 0.109
[17]
  composite z-score: -0.301
[18]
  composite z-score: 0.799
[19]
  composite z-score: -0.0083
[20]
  composite z-score: 1.39

## CC(C)[Si]1(C(C)C)OCc2cc(-c3ccc(-c4ccc(Cl)c(Cl)c4)o3)nc(-c3ccccc3)c21
[1]
  composite z-score: -0.715
[2]
  z-score: 0.0932 (inactive)
[3]
  z-score: -1.39 (inactive)
[4]
  z-score: 0.265 (inactive)
[5]
  composite z-score: -1.75
[6]
  z-score: -0.184 (inactive)
[7]
  composite z-score: -0.0803
[8]
  composite z-score: -0.401
[9]
  composite z-score: -0.444
[10]
  composite z-score: -0.316
[11]
  composite z-score: 1.33
[12]
  composite z-score: -0.0755
[13]
  composite z-score: 0.724
[14]
  z-score: 0.14 (inactive)
[15]
  composite z-score: -1.08
[16]
  composite z-score: -1.22
[17]
  composite z-score: -1.84
[18]
  composite z-score: -1.04
[19]
  composite z-score: -1.32
[20]
  composite z-score: 1.05

## Cc1cc(C)c(C(O)C2C=CC3C(=O)N(c4ccccc4)C(=O)C3N2Nc2ccccc2F)c(C)c1 (stereo not given)
[1]
  composite z-score: -0.0446
[2]
  z-score: 1.37 (inactive)
[3]
  z-score: 1.11 (inactive)
[4]
  z-score: 1.77 (inactive)
[5]
  composite z-score: 1.89
[6]
  z-score: -1.31 (inactive)
[7]
  composite z-score: 0.0216
[8]
  composite z-score: -0.73
[9]
  composite z-score: -0.0072
[10]
  composite z-score: 0.779
[11]
  composite z-score: 0.622
[12]
  composite z-score: -0.134
[13]
  composite z-score: 0.706
[14]
  z-score: 1.75 (inactive)
[15]
  composite z-score: 0.119
[16]
  composite z-score: -0.574
[17]
  composite z-score: -0.396
[18]
  composite z-score: -0.191
[19]
  composite z-score: -0.26
[20]
  composite z-score: 0.72
